Values joined by “and” are separate entries in the source; they are usually repeats but may differ in a detail not shown here. Equal values may be shown once. The campaign covered roughly 310,000 compounds. About 1,200 (0.39%) were called active. These entries were drawn from the full list. Results with a measured potency or affinity are listed apart. Unmarked numbers belong to inactive results. The rule behind the calls is not given here.

In the test the target is Large T antigen (Simian virus 40) (UniProt P03070). Put plainly: TAg ATPase/helicase activity blockers – biochemical (AID 1903). Particulars: SV40 large T antigen ATPase/helicase inhibition assay; at 20 µM; hits give high values.
Chain of Large T antigen (Simian virus 40) (P03070 whole entry, looked up): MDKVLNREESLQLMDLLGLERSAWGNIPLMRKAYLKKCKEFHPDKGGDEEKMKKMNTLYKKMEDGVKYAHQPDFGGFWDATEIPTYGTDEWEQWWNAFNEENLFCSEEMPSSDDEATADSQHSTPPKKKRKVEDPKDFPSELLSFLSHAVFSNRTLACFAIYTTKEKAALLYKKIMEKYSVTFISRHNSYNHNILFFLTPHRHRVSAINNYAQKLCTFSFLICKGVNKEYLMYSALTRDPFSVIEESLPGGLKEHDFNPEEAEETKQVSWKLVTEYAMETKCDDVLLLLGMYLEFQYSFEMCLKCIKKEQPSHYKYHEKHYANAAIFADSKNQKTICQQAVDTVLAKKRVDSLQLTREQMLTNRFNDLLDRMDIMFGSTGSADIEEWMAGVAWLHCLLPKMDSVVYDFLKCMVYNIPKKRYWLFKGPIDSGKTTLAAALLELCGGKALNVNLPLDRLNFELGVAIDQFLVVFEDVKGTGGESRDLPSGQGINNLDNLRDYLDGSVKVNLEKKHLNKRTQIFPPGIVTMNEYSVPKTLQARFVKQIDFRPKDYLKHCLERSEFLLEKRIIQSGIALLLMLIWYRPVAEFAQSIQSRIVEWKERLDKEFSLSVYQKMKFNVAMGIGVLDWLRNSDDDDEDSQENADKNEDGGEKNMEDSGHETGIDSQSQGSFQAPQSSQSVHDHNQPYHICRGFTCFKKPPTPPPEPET
On to `Cn1c(=O)[nH]c(=O)c2c1nc(CN1CCN(c3cccc(Cl)c3)CC1)n2CCc1ccccc1`, for which the inhibition is 1.29%.

Consider `COc1ccc(-c2c(C#N)c(N)n(N)c(=O)c2C#N)cc1Cl`, for which the inhibition was 3.3%. `COc1ccc(/C=C2/N=C3CCCCCN3C2=O)cc1OC`: the inhibition was 6.08%. Take `CN(C)c1ccc(/C=c2\sc3n(c2=O)CCCN=3)cc1`: the inhibition is 7.47%. With `COc1cccc(/C=C2\N=C3CCCCCN3C2=O)c1`, the inhibition was 13.8%. Then `COc1ccc(/C=C2/N=C3CCCCCN3C2=O)cc1`, with 4.2%. For the compound `O=c1/c(=C/c2ccc(O)cc2)sc2n1CCCN=2`, the inhibition is 29.1%.

Take `COc1ccc(/C=C2\N=C3CCCCCN3C2=O)cc1`: the inhibition is 3.96%.

With `O=C1/C(=C/c2ccncc2)N=C2CCCCCN12`, the inhibition was 18.3%. As to `COc1ccc(/C=C2\N=C3CCCCCN3C2=O)cc1OC`, the inhibition is 13.5%. For `CCC1Sc2ccc(S(=O)(=O)N3CCN(c4ccccc4)CC3)cc2NC1=O` (stereo unspecified), the inhibition was -0.58%. Then `O=C1C(=O)N(CCS(=O)(=O)c2ccccc2)c2ccc(F)cc21`, with 3.86%; and `CN1CC(=O)N(CC(=O)Nc2cccc(S(=O)(=O)N3CCOCC3)c2)C1=O`, with 4.06%.

As for `CCCc1nnc(NC(=O)C(=O)NCCN(CC)CC)s1`, the inhibition was 0.4%. Turning to `COCCCNC(=O)COc1ccc(-c2nccc(-c3ccccn3)n2)cc1`, the inhibition was 4.04%. `C=CCn1c(SCC(=O)N2CCCC2)nc2c([nH]c3ccccc32)c1=O`: the inhibition was 5.61%. In the case of `CCCCn1c(SC(C)C(=O)c2ccc(OC)cc2)nc2cc(S(N)(=O)=O)ccc21` (stereo unspecified), the inhibition was 17.9%. In the case of `COc1cc(OC)c(C(=O)N/N=C/c2ccoc2)cc1OC`, the inhibition was 13.6%. For `O=[N+]([O-])c1ccccc1CNCCCCO`, the inhibition is 0.09%. As for `O=C(NCCC1=CCCCC1)c1ccc(Cl)c(S(=O)(=O)Nc2ccccc2)c1`, the inhibition was -7.13%. Turning to `Cc1ccc(C)c(NC(=O)CN(C)C(=O)c2nn(C)c(=O)c3ccccc23)c1`, the inhibition is 6.79%. Consider `COc1ccc(/C=N/Nc2nc(N3CCCC3)nc(N3CCCC3)n2)cc1`, for which the inhibition is -2.38%. For `Nc1c(Cl)ncnc1N/N=C/c1cccc(O)c1`, the inhibition is 28.2%. `CCOc1cc(/C=N/Nc2nnc(C)n2N)ccc1O`: the inhibition is 24.2%. Consider `CCOc1cc(/C=N/Nc2nncc(-c3ccccc3)n2)ccc1O`, for which the inhibition is 8.31%. In the case of `COc1ccc(/C=N/Nc2nc(Nc3ccccc3)nc(N3CCCCC3)n2)cc1OC`, the inhibition is -16.1%.

For the compound `COc1ccc(/C=N/Nc2nc(N3CCCCC3)nc(N3CCCCC3)n2)cc1[N+](=O)[O-]`, the inhibition is 4.11%.

Consider `CCOc1ccc(/C=N/Nc2nc(N3CCCC3)nc(N3CCCC3)n2)cc1OC`, for which the inhibition was -0.04%.

As for `COc1ccc(/C=N/Nc2ncnc(Cl)c2N)cc1OC`, the inhibition was 19%. Then `O=c1c(Cl)c(Nc2cccc(Cl)c2)cnn1-c1nc2ccccc2s1`, with -0.81%; and `COCCCNC(=O)C(C)N1c2cccc3cccc(c23)S1(=O)=O` (stereo unspecified), with 3.72%; and `CCOC(=O)c1sc(=S)n(-c2ccc(OC)cc2)c1N`, with 15.3%.

For the compound `Cc1ccc(CN2CCN(CC(=O)NCCCN3CCN(c4ccc(F)cc4)CC3)C2=O)cc1`, the inhibition is 3.02%. For the compound `CCN1CCCC1CNC(=O)c1ccccc1Cl` (stereo unspecified), the inhibition was -13.2%.

As for `COc1cccc(NC(=O)Cn2cnc3c(oc4nc5c(cc43)CCCC5)c2=O)c1`, the inhibition was 4.45%.

Consider `CCNc1nc(NCC)nc(N/N=C/c2ccc(O)c(O)c2)n1`, for which the inhibition was 6.9%.

For the compound `CCNc1nc(NCC)nc(N/N=C/c2cc(OC)c(OC)c(OC)c2)n1`, the inhibition is 9.56%.

For the compound `[C-]#[N+][C@H](O[C@@H]1O[C@H](CO)[C@@H](O)[C@H](O)[C@H]1O)c1ccccc1`, the inhibition is 13.8%. For the compound `OCc1ccccc1O[C@@H]1O[C@H](CO)[C@@H](O)[C@H](O)[C@H]1O`, the inhibition was 10.5%. `C/C(=C1/SC(N2CCOCC2)=NC1=O)c1ccc(Br)cc1`: the inhibition is -0.65%. `CC1CCCCC1NC(=O)C1CCN(S(=O)(=O)c2cccc3nonc23)CC1` (stereo unspecified): the inhibition was 6.27%.

As to `COc1cc(OC)c(OC)cc1/C=N/NC(=O)CC1C(=O)NN=C1C` (stereo unspecified), the inhibition is 8.13%. For the compound `CC1C(=O)NN=C1C(=O)N/N=C/c1cccs1` (stereo unspecified), the inhibition is 30%. `COc1ccc(OC)c(/C=N/NC(=O)CC2C(=O)NN=C2C)c1` (stereo unspecified): the inhibition is 8.18%.

Take `COc1ccc(/C=N\NC(=O)C2=NNC(=O)C2C)cc1` (stereo unspecified): the inhibition is 21.2%. As to `CCCCC(CCCCl)C(=O)Nc1ccccc1` (stereo unspecified), the inhibition is 0.43%.

In the case of `CCN1CCCC1CNC(=O)COc1cc(=O)n(C)c2ccccc12` (stereo unspecified), the inhibition is -0.09%. Turning to `CC(=O)C[C@H]1c2ccccc2S(=O)(=O)N1C1CCCC1`, the inhibition was 3.17%. Consider `CC(C)CCN1CCN(Cc2cccc3cccnc23)CC1CCO` (stereo unspecified), for which the inhibition is -6.36%.

For the compound `CCN1CCN(C(=O)c2ccc(OCC(=O)Nc3ccc(F)cc3)c(OC)c2)CC1`, the inhibition is 4.11%. Then `O=C1c2ccccc2CN1c1ccccc1`, with 5.42%; and `COc1ccc(N2Cc3ccccc3C2=O)cc1`, with 2.48%; and `CCN(Cc1ccccc1)S(=O)(=O)c1ccc(OC)c2ncccc12`, with 11.3%. In the case of `COc1cc(-c2noc(CCC(=O)NC3CCCCC3)n2)cc(OC)c1OC`, the inhibition was 25.3%. For the compound `CN(C)c1ccc(Cl)cc1N`, the inhibition is 1.86%.

Consider `COc1ccc(C(=O)c2ccc(OC)c(N)c2)cc1N`, for which the inhibition was 8.57%. Regarding `O=C(CCS(=O)(=O)c1ccc(F)cc1)N1CCN(c2ccccc2)CC1`, the inhibition was 18.3%.

On to `CC(=C/c1ccc(C(C)C)cc1)/C=N/NC(=O)Cn1nc(C)cc1C`, for which the inhibition is 2.16%. For `CC(=O)Nc1sc(NC(=O)c2ccccc2)nc1-c1cccs1`, the inhibition is 6.41%. Take `Nc1nc(-c2cccs2)c(CC(=O)O)s1`: the inhibition was 23.1%. Regarding `O=[N+]([O-])c1cccc(C2(O)COc3ccccc3O2)c1` (stereo unspecified), the inhibition is 6.64%. Regarding `CCn1c(COc2ccccc2)nnc1SCC(=O)NC1CCCCC1`, the inhibition was 8.87%.

On to `O=c1cc(CN2CCN(c3ccccc3)CC2)nc2scc(-c3ccccc3)n12`, for which the inhibition is 3.32%. Then `CCOC(=O)C1CCN(Cc2cc(=O)n3c(-c4ccccc4)csc3n2)CC1`, with 2.57%; and `Cc1ccc(N(C(=O)CNC(=O)c2ccco2)C(C(=O)NCC2CCCO2)c2ccccc2)c(C)c1` (stereo unspecified), with 18.4%. In the case of `CCN(CC)S(=O)(=O)c1ccc(Nc2nc3ccccc3n3nnnc23)cc1`, the inhibition was -2.08%.

`N#CC1=C(S)N(c2ccccc2)C(c2ccc(-c3cc(Cl)ccc3Cl)o2)NC1=O` (stereo unspecified): the inhibition was 33.3%. `N#CC1=C(S)N(c2ccccc2)C(c2ccc(-c3cccc(Cl)c3)o2)NC1=O` (stereo unspecified): the inhibition was 34.4%. Then `Cc1cccc(N(CC(=O)N2CCCC2)S(C)(=O)=O)c1`, with 7.43%. For the compound `CSc1ccccc1NC(=O)CN(C)Cc1cccc(Cl)c1`, the inhibition was 8.82%.

With `COc1ccc(N/C(C)=C/C(=O)c2ccccc2)cc1`, the inhibition is 9.38%. Then `COc1ccc(C(=O)/C=C(\C)Nc2ccc3c(c2)OCO3)cc1`, with 5.13%. Regarding `CCCc1nc(C(C)(C)O)c(C(=O)O)n1Cc1ccc(-c2ccccc2-c2nn[nH]n2)cc1`, the inhibition is -1.62% and 6.85%. `Cc1c(/C=N/NC(=O)c2cccs2)c2ccccc2n1Cc1ccccc1Cl`: the inhibition is 14.4%. The result for `CN(Cc1ccccc1F)C(=O)c1sccc1-c1ccccc1` reads 20%; that for `CC(C)CNC(=O)NC1(C(F)(F)F)Oc2ccccc2O1`, 3.66%. Regarding `CCOC(=O)Cc1csc(NC(=O)NC2(C(F)(F)F)Oc3ccccc3O2)n1`, the inhibition was 31.1%. Regarding `O=C(Nc1ccc2c(c1)CCCN2C(=O)c1cccs1)c1c(F)cccc1Cl`, the inhibition was 13.1%. Take `Cc1c2ccccc2cc[n+]1CCCS(=O)(=O)[O-]`: the inhibition is 7.97%. The result for `CCC(=S)/C=C1\Sc2ccc3ccccc3c2N1CCCS(=O)(=O)O` reads 18.3%; that for `COC(=O)[C@@H](NC(=O)NCc1ccccc1F)C(C)C`, -2.59%; that for `COc1ccc(C(=O)N2CCN(S(=O)(=O)c3cc(Cl)ccc3OC)CC2)cc1`, 5.04%. Turning to `Cc1nn(C)c(C)c1NC(=O)CSc1nc(-c2ccccc2Cl)nc2c1cnn2-c1ccccc1`, the inhibition is 8.57%. Then `COc1cc(/C=N/NC(=O)/C(=C/c2ccccc2)CCO)ccc1O`, with 29.2%; and `COc1ccc(/C=N/NC(=O)/C(=C/c2ccccc2)CCO)cc1`, with 2.79%. In the case of `O=C(COc1ccc(N2CC(C(=O)O)CC2=O)cc1)Nc1cccc(C(F)(F)F)c1` (stereo unspecified), the inhibition is -0.75%. With `COc1ccc(/C=N/NC(=O)CCc2n[nH]c(=O)[nH]c2=O)cc1OC`, the inhibition is 9.55%. As for `COc1ccc(/C=N/NC(=O)CNc2n[nH]c(=O)[nH]c2=O)cc1OC`, the inhibition was 0.71%.

Regarding `CCOc1cc(/C=N/NC(=O)COc2nc(C)cc(COC)c2C#N)ccc1O`, the inhibition was 25.5%. As to `CCOc1cc(/C=N/NC(=O)C(=O)N2CCCC2)ccc1O`, the inhibition was 29.3%. For the compound `COc1cc(/C=N\NC(=O)CNC(=O)C(c2ccccc2)c2ccccc2)ccc1O`, the inhibition is 33.5%. Consider `COc1ccc(/C=N/NC(=O)CCc2ccccc2)cc1O`, for which the inhibition was 29.5%. In the case of `Cc1cccc(N2CCN(S(=O)(=O)c3ccc4c(c3)CC(C)N4C(=O)C3CC3)CC2)c1C` (stereo unspecified), the inhibition was 4.4%.

Take `Cc1cc(OCC(=O)NC2CC2)c2c(C)c(C)c(=O)oc2c1`: the inhibition is 20.6%. Regarding `O=C(CN1CCOCC1)Nc1cccc(C(F)(F)F)c1`, the inhibition was 16.1%. On to `COc1cc(Cl)c(C)cc1NC(=O)CCCn1c(=O)oc2ccccc21`, for which the inhibition is 4.1%.

For the origin of these results see PubChem BioAssay AID1903 (Southern Research Specialized Biocontainment Screening …, 2009).
